The campaign covered roughly 39,000 compounds. About 3,300 (8.5%) were called active. This excerpt belongs to a sample that is enriched for actives.
Tested on: HepG2
Assay: cytotoxicity call (relative viability < 0.9)
Details: 10 µM

| SMILES | cytotoxicity call |
| --- | --- |
| C[C@@H]1CN([C@H](C)CO)C(=O)c2cc(NC(=O)CCC(F)(F)F)ccc2O[C@@H](C)CCCCO[C@@H]1CN(C)C(=O)CCC(F)(F)F | inactive |
| Cc1ccc([C@@H](N)c2ccncc2)cc1 | inactive |
| CCc1cccc(C(C)C)c1NC(=O)Nc1ccccc1 | inactive |
| Nc1ccccc1CO | active |
| C[C@H]1CN([C@@H](C)CO)C(=O)Cc2cc(NS(=O)(=O)c3cn(C)cn3)ccc2O[C@H]1CN(C)C | inactive |
| NC[C@H](O)c1ccc(O)c(O)c1 | active |
| C[C@H](CO)N1C[C@H](C)[C@@H](CN(C)C(=O)Nc2ccc(C(F)(F)F)cc2)OCCCC[C@H](C)Oc2ccc(NS(=O)(=O)c3cccs3)cc2C1=O | active |
| O=C(O)c1c(Br)c(Br)c(Br)c(Br)c1-c1c2ccc(=O)cc-2oc2cc(O)ccc12 | inactive |
| C[C@H](CO)N1C[C@H](C)[C@H](CN(C)Cc2ccc(C(=O)Nc3ccccc3N)cc2)Oc2c(NC(=O)c3nc4ccccc4s3)cccc2C1=O | inactive |
| C[C@@H]1CN([C@@H](C)CO)C(=O)c2cc(NC(=O)CCCCCC(=O)Nc3ccccc3N)ccc2O[C@@H]1CN(C)S(C)(=O)=O | inactive |
| C[C@H]1CN([C@@H](C)CO)C(=O)c2cccc(NS(=O)(=O)c3ccc(Cl)cc3)c2O[C@@H]1CN(C)Cc1ccc(Cl)c(Cl)c1 | active |
| COc1ccc(S(=O)(=O)N(C)C[C@H]2Oc3ccc(NS(=O)(=O)c4ccc(F)cc4)cc3CC(=O)N([C@H](C)CO)C[C@@H]2C)cc1 | inactive |
| COc1cccc(S(=O)(=O)Nc2ccc3c(c2)[C@H]2C[C@H](CC(=O)N4CCCCC4)O[C@@H](CO)[C@H]2O3)c1 | inactive |
| C[C@@H]1CCCCO[C@@H](CN(C)C(=O)Nc2ccc(F)cc2)[C@H](C)CN([C@H](C)CO)C(=O)c2cc(NC(=O)NC3CCCCC3)ccc2O1 | inactive |
| C[C@@H]1CN([C@H](C)CO)S(=O)(=O)c2ccc(Br)cc2O[C@H]1CN(C)C(=O)c1cnccn1 | inactive |
| C[C@H]1CN([C@@H](C)CO)S(=O)(=O)c2ccc(C#CCC3CCCC3)cc2O[C@H]1CN(C)C(=O)c1cnccn1 | inactive |
